Measurements taken from PubChem BioAssay (Tox21).
Records with an inconclusive call do not appear. Activity calls are given as the source filed them. The call rests on the fitted dose curve; in most records, active means well fitted curve in the direction sought with a large enough effect in the repeat runs; inconclusive means weak or mixed curves; inactive means no such curve, though single readings can be large; an effect the other way counts as inactive or inconclusive.

Columns and labels:
[1] = qHTS RealTime-Glo MT Cell Viability Assay in HepG2 cells - 8 hour (AID 1224873); further: nearly all actives have a fitted effect of over 55% in size
In short: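 Real-time viability: cells seeded at 600 per well together with NanoLuc and cell-permeant prosubstrate, compounds added after 5 h incubation. Luminescence tracked at 0, 8, 16, 24, 32 and 40 h of exposure.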

[2] = qHTS RealTime-Glo MT Cell Viability Assay in HEK293 cells - 40 hour (AID 1224874); conditions: RealTime-Glo luminescence; max response: hits give low values; further: nearly all actives have a fitted effect of over 50% in size
In short: (§1)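 Nonlytic bioluminescent viability monitoring. HEK293 at 600 cells/well with reagent; 5 h settle; compound transfer by pintool; plates held at 37 C and read at set time points.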

[3] = A CellTox Green Cytotoxicity Assay to monitor cytotoxicity in HEK293 cells - 24 hour (AID 1224875); further: series mostly up to about 77 µM; nearly all actives have a fitted effect of over 45% in size
In short: (§2)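 Cytotoxicity was tracked continuously in HEK293 cells by a DNA-binding dye excluded from viable cells. Compounds were transferred in DMSO 5 h after seeding; fluorescence was recorded at intervals up to 40 h.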

[4] = A CellTox Green Cytotoxicity Assay to monitor cytotoxicity in HepG2 cells - 16 hour (AID 1224876); further: nearly all actives have a fitted effect of over 45% in size
In short: (§3)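 Real-time, homogeneous cytotoxicity readout: dead-cell DNA staining by CellTox Green in HepG2 monolayers, fluorescence measured at timed intervals up to 40 h of continuous compound exposure.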

[5] = qHTS RealTime-Glo MT Cell Viability Assay in HepG2 cells - 32 hour (AID 1224877); further: nearly all actives have a fitted effect of over 55% in size; further: potency means the concentration at half of the fitted maximal effect
In short: (§4)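 HepG2 cells (600/well) were dispensed with RealTime-Glo reagents, incubated 5 h at 37 °C, then treated with compounds in DMSO for up to 40 h. Nonlytic NanoLuc luminescence reflecting viable cells was read at each stated time point.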

[6] = A CellTox Green Cytotoxicity Assay to monitor cytotoxicity in HepG2 cells - 24 hour (AID 1224878); further: nearly all actives have a fitted effect of over 45% in size
In short: as §3

[7] = A CellTox Green Cytotoxicity Assay to monitor cytotoxicity in HepG2 cells - 40 hour (AID 1224879); further: nearly all actives have a fitted effect of over 40% in size
In short: as §3

[8] = qHTS RealTime-Glo MT Cell Viability Assay in HEK293 cells - 0 hour (AID 1224880); further: top concentration of the series differs between compounds; nearly all actives have a fitted effect of over 45% in size
In short: as §1

[9] = A CellTox Green Cytotoxicity Assay to monitor cytotoxicity in HEK293 cells - 32 hour (AID 1224881); further: nearly all actives have a fitted effect of over 40% in size
In short: as §2

[10] = A CellTox Green Cytotoxicity Assay to monitor cytotoxicity in HepG2 cells - 0 hour (AID 1224882); further: nearly all actives have a fitted effect of over 35% in size
In short: as §3

[11] = A CellTox Green Cytotoxicity Assay to monitor cytotoxicity in HepG2 cells - 32 hour (AID 1224883); further: nearly all actives have a fitted effect of over 50% in size
In short: as §3

[12] = A CellTox Green Cytotoxicity Assay to monitor cytotoxicity in HEK293 cells - 8 hour (AID 1224884); further: nearly all actives have a fitted effect of over 35% in size
In short: as §2

[13] = qHTS RealTime-Glo MT Cell Viability Assay in HEK293 cells - 24 hour (AID 1224886); further: top concentration of the series differs between compounds; nearly all actives have a fitted effect of over 50% in size
In short: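 HEK293 cells seeded with NanoLuc/prosubstrate reagent, rested 5 h at 37 C, then dosed and kept at 37 C up to 40 h. Nonlytic real-time luminescence from viable cells read at 0, 8, 16, 24, 32 and 40 h.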

[14] = qHTS RealTime-Glo MT Cell Viability Assay in HEK293 cells - 8 hour (AID 1224887); further: top concentration of the series differs between compounds; nearly all actives have a fitted effect of over 50% in size
In short: as §1

[15] = A CellTox Green Cytotoxicity Assay to monitor cytotoxicity in HEK293 cells - 16 hour (AID 1224888); further: nearly all actives have a fitted effect of over 35% in size
In short: as §2

[16] = qHTS RealTime-Glo MT Cell Viability Assay in HepG2 cells - 0 hour (AID 1224889); further: nearly all actives have a fitted effect of over 50% in size
In short: as §4

[17] = A CellTox Green Cytotoxicity Assay to monitor cytotoxicity in HepG2 cells - 8 hour (AID 1224890); further: nearly all actives have a fitted effect of over 45% in size
In short: as §3

[18] = qHTS assay to identify small molecule antagonists of the estrogen receptor alpha (ER-alpha) signaling pathway using the BG1 cell line in the presence of 0.1 nM 17-beta-estradiol - cell viability counter screen (AID 1259241); further: nearly all actives have a fitted effect of over 40% in size
In short: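 Live-cell protease activity (CellTiter-Fluor fluorescence, 30 min) was read in the same wells after VM7Luc4E2 cells had been exposed to compounds with 0.1 nM 17beta-estradiol for 22 hr at 37C.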

[19] = qHTS assay to identify small molecule antagonists of the androgen receptor (AR) signaling pathway using the MDA cell line in the presence of 0.5 nM R1881 - cell viability counter screen (AID 1259242); further: nearly all actives have a fitted effect of over 45% in size
In short: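 Cytotoxicity toward MDA-kb2 cells is measured by CellTiter-Fluor live-cell protease fluorescence after 16 hr compound exposure at 37C in the presence of 0.5 nM R1881 stimulator.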

[20] = qHTS RealTime-Glo MT Cell Viability Assay in HepG2 cells - 16 hour (AID 1224885); further: nearly all actives have a fitted effect of over 50% in size
In short: as §4
On the % scale 0 is the no-effect control and ±100 the full control effect.

CC(C)COC(=O)c1ccc(N)cc1
inactive: outcome [1] | max response [2] -12.8% | outcome [3] | outcome [4] | Potency [5] | outcome [6] | Potency [7] | Potency [8] | outcome [9] | Potency [10] | Potency [11] | outcome [12] | Potency [13] | Potency [14] | outcome [15] | Potency [16] | outcome [17] | outcome [18] | outcome [19]

c1ccc2sc(SN3CCOCC3)nc2c1
inactive: outcome [1] | max response [2] 4.29% | outcome [3] | outcome [4] | Potency [5] | outcome [6] | Potency [7] | Potency [8] | outcome [9] | Potency [10] | Potency [11] | outcome [12] | outcome [20] | Potency [13] | Potency [14] | Potency [16] | outcome [17] | outcome [18] | outcome [19]

C=C(C)C(=O)OCC(O)CO (centres undefined)
inactive: outcome [1] | max response [2] 2.31% | outcome [3] | outcome [4] | Potency [5] | outcome [6] | Potency [7] | Potency [8] | outcome [9] | Potency [10] | Potency [11] | outcome [12] | Potency [13] | Potency [14] | outcome [15] | Potency [16] | outcome [17] | outcome [18] | outcome [19]

O=[N+]([O-])c1ccc(/C=N\O)o1
inactive: outcome [1] | max response [2] 4.52% | outcome [3] | outcome [4] | Potency [5] | outcome [6] | Potency [7] | Potency [8] | outcome [9] | Potency [10] | Potency [11] | outcome [12] | outcome [20] | Potency [14] | outcome [15] | Potency [16] | outcome [18] | outcome [19]

CN1CCC(=C2c3ccccc3CCc3cccnc32)CC1
inactive: outcome [1] | max response [2] -11% | outcome [3] | outcome [4] | Potency [5] | outcome [6] | Potency [7] | Potency [8] | outcome [9] | Potency [10] | Potency [11] | outcome [12] | Potency [13] | Potency [14] | outcome [15] | Potency [16] | outcome [17] | outcome [19]

CC/C=C\CCOC(C)OCC (centres undefined)
inactive: outcome [1] | max response [2] 3.36% | outcome [3] | outcome [4] | Potency [5] | outcome [6] | Potency [7] | Potency [8] | outcome [9] | Potency [10] | Potency [11] | outcome [12] | Potency [13] | Potency [14] | outcome [15] | Potency [16] | outcome [18] | outcome [19]

CC(C(=O)O)c1cccc(Oc2ccccc2)c1 (centres undefined)
inactive: outcome [1] | max response [2] -2.21% | outcome [3] | outcome [4] | Potency [5] | outcome [6] | Potency [7] | Potency [8] | outcome [9] | Potency [10] | Potency [11] | outcome [12] | Potency [13] | Potency [14] | outcome [15] | Potency [16] | outcome [17] | outcome [18] | outcome [19]

CC(C)CC(C)(N)C#N (centres undefined)
inactive: outcome [1] | max response [2] 5.01% | outcome [3] | outcome [4] | Potency [5] | outcome [6] | Potency [7] | Potency [8] | outcome [9] | Potency [11] | outcome [12] | outcome [20] | Potency [13] | Potency [14] | outcome [15] | Potency [16] | outcome [17] | outcome [18] | outcome [19]

CC(C)=CCC/C(C)=C/C#N
inactive: outcome [1] | max response [2] 2.39% | outcome [3] | outcome [4] | Potency [5] | outcome [6] | Potency [7] | Potency [8] | outcome [9] | Potency [10] | Potency [11] | outcome [12] | Potency [14] | outcome [15] | Potency [16] | outcome [17] | outcome [18] | outcome [19]

O=[N+]([O-])c1cncn1CCN1CCOCC1
inactive: outcome [1] | max response [2] -2.63% | outcome [3] | outcome [4] | Potency [5] | outcome [6] | Potency [7] | Potency [8] | outcome [9] | Potency [10] | Potency [11] | outcome [12] | outcome [20] | Potency [13] | Potency [14] | Potency [16] | outcome [17] | outcome [18] | outcome [19]

c1coc(CNc2ncnc3nc[nH]c23)c1
inactive: outcome [1] | max response [2] -15.6% | outcome [3] | outcome [4] | Potency [5] | outcome [6] | Potency [7] | Potency [8] | outcome [9] | Potency [11] | outcome [12] | outcome [20] | Potency [13] | Potency [14] | outcome [15] | Potency [16] | outcome [18] | outcome [19]

COc1ccc2cc1Oc1cc3c(cc1OC)CC[N+](C)(C)[C@H]3Cc1ccc(cc1)Oc1c(OC)c(OC)cc3c1[C@@H](C2)[N+](C)(C)CC3
active: Potency [5] 21.3 µM
inactive: outcome [1] | max response [2] -3.12% | outcome [3] | outcome [4] | outcome [6] | Potency [7] | Potency [8] | outcome [9] | Potency [10] | Potency [11] | outcome [12] | outcome [20] | Potency [13] | Potency [14] | Potency [16] | outcome [17] | outcome [19]

O=C(O)CCSCCC(=O)O
inactive: outcome [1] | max response [2] 0.716% | outcome [3] | outcome [4] | Potency [5] | outcome [6] | Potency [7] | Potency [8] | outcome [9] | Potency [11] | outcome [12] | outcome [20] | Potency [13] | Potency [14] | outcome [15] | Potency [16] | outcome [18] | outcome [19]

CC[C@H]1OC(=O)[C@H](C)[C@@H](O[C@H]2C[C@@](C)(OC)[C@@H](O)[C@H](C)O2)[C@H](C)[C@@H](O[C@@H]2O[C@H](C)C[C@H](N(C)C)[C@H]2O)[C@](C)(OC)C[C@@H](C)C(=O)[C@H](C)[C@@H](O)[C@]1(C)O
inactive: outcome [1] | max response [2] -20.3% | outcome [3] | outcome [4] | Potency [5] | outcome [6] | Potency [7] | Potency [8] | outcome [9] | Potency [10] | Potency [11] | outcome [12] | outcome [20] | Potency [14] | outcome [15] | Potency [16] | outcome [17] | outcome [18] | outcome [19]
